Results taken from PubChem BioAssay (NCI).
The panel holds about 83,000 compounds, 20% with a hit somewhere; the sample as a whole holds those more often.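 The test compound was applied at a single concentration to cells in 96-well plates for 48 hours, and percent growth was recorded.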 Calls of active or inactive are those of the source. Rule for the calls: active = growth percent below 10; inactive = the rest.

Assays:
Assay in all cases: NCI-60 one-dose screen, 48 h (100 = growth as untreated, 0 = no growth, -100 = all killed)
Conditions in all cases: 10 µM unless noted
NCI-H23 lung = test system: NCI-H23 lung
NCI-H226 lung = test system: NCI-H226 lung
NCI-H322M lung = test system: NCI-H322M lung
HOP-62 NSCLC = test system: HOP-62 NSCLC
NCI-H460 lung = test system: NCI-H460 lung
HOP-92 NSCLC = test system: HOP-92 NSCLC
NCI-H522 lung = test system: NCI-H522 lung
A549/ATCC NSCLC = test system: A549/ATCC NSCLC
786-0 renal = test system: 786-0 renal
DU-145 prostate = test system: DU-145 prostate
K-562 leukemia = test system: K-562 leukemia
MALME-3M melanoma = test system: MALME-3M melanoma
MDA-MB-231 breast = test system: MDA-MB-231 breast
RXF 393 renal = test system: RXF 393 renal
SF-268 CNS = test system: SF-268 CNS
SF-295 CNS = test system: SF-295 CNS
SF-539 CNS = test system: SF-539 CNS
UACC-257 melanoma = test system: UACC-257 melanoma
M14 melanoma = test system: M14 melanoma

Measured: growth

Cl.Fc1c[c-]c(-c2ccccn2)c(F)c1.[Pt].c1ccc([PH+](C[PH+](c2ccccc2)c2ccccc2)c2ccccc2)cc1
active: NCI-H23 lung -78.1% | NCI-H226 lung -65.9% | NCI-H322M lung -98.3% | HOP-62 NSCLC -55.4% | NCI-H460 lung -63.5% | HOP-92 NSCLC -74.2% | NCI-H522 lung -60.1% | A549/ATCC NSCLC -58.5% | 786-0 renal -68.1% | DU-145 prostate -94.8% | K-562 leukemia -18.5% | MALME-3M melanoma -92.9% | MDA-MB-231 breast -83.8% | RXF 393 renal -91.6% | SF-268 CNS -70% | SF-295 CNS -87.6% | SF-539 CNS -86.4% | UACC-257 melanoma -48.6% | M14 melanoma -87.1%

C=C(Cl)COC(=O)C(C)(C)O
inactive: NCI-H23 lung 99.4% | NCI-H226 lung 113% | NCI-H322M lung 90% | HOP-62 NSCLC 105% | NCI-H460 lung 104% | HOP-92 NSCLC 103% | NCI-H522 lung 93.8% | A549/ATCC NSCLC 94% | 786-0 renal 101% | DU-145 prostate 102% | K-562 leukemia 93.7% | MALME-3M melanoma 98.7% | MDA-MB-231 breast 121% | RXF 393 renal 111% | SF-268 CNS 101% | SF-295 CNS 102% | SF-539 CNS 102% | UACC-257 melanoma 92.2% | M14 melanoma 103%

CC(C)OC(=O)OCOP(=O)(OCOC(=O)OC(C)C)C1CCCN(O)C1=O (configuration not stated)
inactive: NCI-H23 lung 69.6% | NCI-H226 lung 56.1% | NCI-H322M lung 32.8% | HOP-62 NSCLC 13.3% | NCI-H460 lung 17% | HOP-92 NSCLC 41.7% | A549/ATCC NSCLC 22.1% | 786-0 renal 17.6% | DU-145 prostate 52.5% | K-562 leukemia 30.3% | MALME-3M melanoma 41.1% | MDA-MB-231 breast 21.8% | SF-268 CNS 26.5% | SF-295 CNS 62.8% | SF-539 CNS 75.5% | UACC-257 melanoma 55.2% | M14 melanoma 44.4%
active: NCI-H522 lung -6.81% | RXF 393 renal 8.56%

C[C@@H]1CC[C@@H]2[C@@H]1[C@H](OC(=O)c1ccc3ccccc3c1)[C@]1(C3CCCCC3)C[C@@H](OC(=O)CO)[C@@]2(C)O1
active: 786-0 renal -7.27% | RXF 393 renal 8.34%
inactive: NCI-H23 lung 65.1% | NCI-H226 lung 51.8% | NCI-H322M lung 81.5% | HOP-62 NSCLC 68% | NCI-H460 lung 49.9% | HOP-92 NSCLC 34.9% | NCI-H522 lung 49.4% | A549/ATCC NSCLC 48.8% | DU-145 prostate 72.1% | K-562 leukemia 39.6% | MALME-3M melanoma 99.9% | MDA-MB-231 breast 63.1% | SF-268 CNS 31.4% | SF-295 CNS 68.2% | SF-539 CNS 90.2% | UACC-257 melanoma 63.3% | M14 melanoma 61.4%

CC(C)n1nc(C#Cc2cccc(NC(=O)c3cccc(C(F)(F)F)c3)c2)c2c(N)ncnc21
active: NCI-H23 lung -3.4% | NCI-H226 lung -0.0561% | NCI-H322M lung -18.3% | HOP-62 NSCLC -37.9% | NCI-H460 lung 5.91% | HOP-92 NSCLC -33.7% | NCI-H522 lung -18.6% | A549/ATCC NSCLC -14.4% | 786-0 renal -20.9% | DU-145 prostate -22.9% | K-562 leukemia -22.6% | MALME-3M melanoma -39% | MDA-MB-231 breast -81.9% | RXF 393 renal -76.8% | SF-268 CNS 3.1% | SF-295 CNS -14.9% | SF-539 CNS -73.9% | UACC-257 melanoma -18.2% | M14 melanoma -44%

CCOc1ccc(S(=O)(=O)c2ccc(C)cc2)c2c1no[n+]2[O-]
inactive: NCI-H23 lung 82.4% | NCI-H226 lung 77.2% | NCI-H322M lung 92.7% | HOP-62 NSCLC 101% | NCI-H460 lung 86.4% | HOP-92 NSCLC 36.5% | NCI-H522 lung 57.1% | A549/ATCC NSCLC 97.2% | 786-0 renal 79.6% | DU-145 prostate 86.2% | K-562 leukemia 46.1% | MALME-3M melanoma 81.3% | MDA-MB-231 breast 81.2% | RXF 393 renal 81.8% | SF-268 CNS 99.1% | SF-295 CNS 82.9% | SF-539 CNS 87% | UACC-257 melanoma 95.8% | M14 melanoma 93.4%

Cc1cc(N(CCCNc2ccnc3cc(Cl)ccc23)Cc2ccccn2)nc(N2CCOCC2)n1
inactive: NCI-H23 lung 90.4% | NCI-H226 lung 90.9% | NCI-H322M lung 94.1% | HOP-62 NSCLC 85.2% | NCI-H460 lung 99.7% | HOP-92 NSCLC 66.6% | NCI-H522 lung 74.7% | A549/ATCC NSCLC 86.4% | 786-0 renal 86% | DU-145 prostate 113% | K-562 leukemia 67.8% | MALME-3M melanoma 89.8% | MDA-MB-231 breast 95.2% | RXF 393 renal 77.3% | SF-268 CNS 83.3% | SF-295 CNS 92.9% | SF-539 CNS 91.4% | UACC-257 melanoma 101% | M14 melanoma 95.7%

O=c1cc(-c2ccc(OCc3ccccc3)cc2)oc2c(I)c(OCc3ccccc3)cc(OCc3ccccc3)c12
inactive: NCI-H23 lung 103% | NCI-H226 lung 90% | NCI-H322M lung 96.6% | HOP-62 NSCLC 125% | NCI-H460 lung 99.2% | HOP-92 NSCLC 108% | NCI-H522 lung 91.5% | A549/ATCC NSCLC 96.4% | 786-0 renal 96.8% | DU-145 prostate 105% | K-562 leukemia 84.3% | MALME-3M melanoma 107% | MDA-MB-231 breast 110% | RXF 393 renal 139% | SF-268 CNS 99% | SF-295 CNS 99% | SF-539 CNS 100% | UACC-257 melanoma 95.9% | M14 melanoma 95.6%
